# In ChEMBL document CHEMBL4513216, “Probing the Open Global Health Chemical Diversity Library for Multistage-Active Starting Points for Next-Generation Antimalarials” (ACS Infect Dis, 2020):
# The campaign covered roughly 69,000 compounds. About 8,600 (12%) showed an effect of 50% or more. Only a selection was taken, and strong results are over-represented in it overall.
# Tested on: Plasmodium berghei
# Assay: Screen against P. berghei liver stage (PbLuc), transformed with Luciferase, at 10uM
# Assay type: functional, HepG2
# Settings: tested at 10 uM
row,SMILES,INHIBITION [%]
1,Cc1cnn(CC2CCCN2C(=O)c2cc(C)nc3[nH]nc(C)c23)c1 (stereo not drawn),-37.7
2,CCC(C)CNc1ccc2oc(COC)nc2c1 (stereo not drawn),-23.2
3,COC(=O)N1CC[C@@]2(C1)[C@H](OC)CN(c1ccccc1)S2(=O)=O,31.3
4,O=C(NCCCn1cncn1)c1ccc(-c2ccccc2)[nH]c1=O,-12.9
5,CCNC(=O)[C@@H]1C[C@H](N)CN1C1CCN(c2ccccc2OC)CC1,55.4
6,COCCN1CC[C@@H]2O[C@H](COCc3csc(C)n3)CC[C@@H]21,3.11
7,Cc1nn(C)c(C)c1C1COCCN1C(=O)CC(C)(C)C (stereo not drawn),62.2
8,CC(=O)N1CCO[C@@H]2CN(S(=O)(=O)c3cccs3)CC[C@@H]2C1,21.6
9,COc1cccc(CN(C)C(=O)CCC(=O)c2ccc(Cl)cc2)c1OC,40.1
10,COc1ccc2c(c1)NC(=O)C2OC(=O)CC(C)(C)C (stereo not drawn),44
11,CC1CCCN(c2ccc(C(N)=O)cc2NC(=O)CC2=CCNCC2)C1 (stereo not drawn),56.3
12,CN(C)CCO[C@@H]1CC[C@H]2[C@H]1OCCN2C(=O)c1ccc(F)cc1,42.1
13,O=C(NCc1csc2ccc(Cl)cc12)c1cc2n(n1)CCNC2,44.4
14,COc1c(C2CCCN2C(=O)c2ccco2)c(C)nn1C (stereo not drawn),7.18
15,O=C(Cc1ccncc1)N1C[C@H]2CC[C@@H](C1)N(Cc1ccccc1)C2=O,63.7
16,CCOCCCNC(=O)CN(c1cccc(F)c1)S(C)(=O)=O,30
17,O=C1[C@H]2CN(c3ncccn3)C[C@H]2CN1CC1CC1,64.2
18,Cc1nnsc1C(=O)NCC1CCN(c2ccccn2)CC1,14.6
19,O=C1CCN(C(=O)NCCc2c[nH]c3ccc(Cl)cc23)CCN1,1.56
20,CCc1n[nH]c(C2CN(CCCS(C)(=O)=O)CCO2)n1 (stereo not drawn),9.14
21,COc1ccccc1OCCCc1cc(C)nc(N)n1,-16.7
22,CC(C)n1[nH]c(=O)c2c1NC(=O)CSC2C1CCCCC1 (stereo not drawn),62.5
23,Cn1cnc2c1CCN(Cc1ccc(Cl)c3cccnc13)C2,31.1
24,CNS(=O)(=O)c1c(C)sc2ccccc12,-77.9
25,Cc1ccc(S(=O)(=O)N2CC[C@@H]3C[C@H](NC(=O)c4n[nH]cc4Cl)[C@@H]32)cc1,6.521
26,Fc1ccccc1CN1CCCN(c2ncnc3[nH]ccc23)CC1,26.9
27,Cc1ccc(-c2nc(CNC3CCc4ncnn4C3)co2)cc1 (stereo not drawn),12.7

row,SMILES,INHIBITION [%]
1,CC(C)N(C)Cc1cn2c(n1)CN(C(=O)Cc1ccsc1)CC2,-9.86
2,CN(C)CC(Nc1nc(N)nc2c1CCNCC2)c1ccccc1 (stereo not drawn),72.7
3,CN(C)CC1CN(C(=O)NCc2ccccc2)Cc2nccn2C1 (stereo not drawn),13.5
4,O=C(NC1CCN(c2ccc(-c3ccccc3F)nn2)C1)c1cc[nH]n1 (stereo not drawn),49.5
5,O=C(c1csc(-c2ncccn2)n1)N1CCCC1Cn1cccn1 (stereo not drawn),41.5
6,NC(=O)c1cncc(Oc2cccc(CN3CCCC3)c2Cl)n1,24.4
7,COc1ccc(-n2ccc(C(=O)NCCn3ccnc3)n2)cc1,5.9
8,CN1[C@@H](c2ccccc2)[C@@H](C(=O)NCC2CCOCC2)C[C@@]1(C)C(=O)O,41.5
9,O=C(Nc1nc(-c2ccccc2)ns1)N1CC[C@H](O)C1,9.79
10,COc1ccccc1CN(C)C(=O)C[S+]([O-])Cc1cc(C)on1 (stereo not drawn),5.29
11,Cc1noc(C)c1CN1CC2(CCCCN2C)CC1=O (stereo not drawn),39.3
12,O=C(c1ccc(Br)o1)N1CCN(Cc2ccc(OC(F)(F)F)cc2)CC1,90
13,Cc1nn(C)c(C)c1CN(C)c1nc(C2CCCC2)nc2c1cnn2C,42.6
14,Cc1cccc(S(=O)(=O)N2CCCC3(CCCN3S(C)(=O)=O)C2)c1 (stereo not drawn),-61.6
15,CCn1cc(CN2CCN(CC(O)c3ccc(C)cc3C)CC2)c(C)n1 (stereo not drawn),28
16,CC(=O)N1CCN(Cc2c(C)ccc3ccccc23)CC(O)C1 (stereo not drawn),44.3
17,CCC(=O)Nc1ccc(C(C)NC(=O)COC)cc1 (stereo not drawn),-68
18,Cc1noc(C2CN(S(C)(=O)=O)Cc3ccnn3C2)n1 (stereo not drawn),50.7
19,Cc1ccnc(C2CCN(CCCOc3ccccc3F)C2)n1 (stereo not drawn),13.5
20,CC(=O)NCCC(=O)Nc1sccc1C(=O)C(C)(C)C,48.9
21,CC(Cn1cccn1)NCc1nc(-c2ccco2)no1 (stereo not drawn),12.7
22,Cn1cnc2c1CCN(Cc1csc(-c3ccco3)n1)C2,5.8
23,COCCN1CCC2(CC1)CC(N1CCOCC1)c1cc(C)ccc12 (stereo not drawn),87.4
24,COC(=O)C(C)Sc1nnnn1C1CCOCC1 (stereo not drawn),23.6
25,O=C(Cc1cccc(O)c1)N1CCCC(O)(CN2CCOCC2)CC1 (stereo not drawn),6.26
26,Cc1occc1C(=O)N1C[C@H](Oc2ccccn2)[C@H]2OCCC[C@H]21,34.9
